Calls of active or inactive are those of the source.
Experiment: basal MM1S mitochondrial membrane potential changes, profiling panel, cell-based, JC-1 fluorescence, 24 h, 100 nL compound (AID 1170)
Settings: higher = more signal
Also: test concentration not given here.

| SMILES | z-score |
| --- | --- |
| C[C@]1(C(=O)O)c2ccccc2C(=O)N(Cc2cc(C(F)(F)F)cc(C(F)(F)F)c2)[C@H]1c1ccc(CO)cc1 | -0.468 |
| COC(=O)C(CC#Cc1ccc2c(c1)[C@]1(C(=O)N2)[C@H](c2ccc(OCCO)cc2)N2[C@H](c3ccccc3)[C@H](c3ccccc3)OC(=O)[C@H]2[C@@H]1C(N)=O)C(=O)OC | -0.927 |
| CN1C(=O)C2C=CC(C(O)c3ccc(I)cc3)N(N(c3ccccc3)c3ccccc3)C2C1=O (configuration not stated) | -0.752 |
| COc1ccc([Si](C)(C)[C@@H]2[C@@H](CC(=O)N(CCO)Cc3ccccc3)O[C@]3(C(=O)N(Cc4cccc(I)c4)c4ccccc43)[C@H]2C)cc1 | -1.68 |
| COc1ccc([Si](C)(C)[C@H]2[C@H](CC(=O)N3CCC[C@H]3CO)O[C@@]3(C(=O)N(Cc4cccc(N5CCCCC5=O)c4)c4ccccc43)[C@@H]2C)cc1 | 0.286 |
| O=C1C2C=CC(C(O)C3CCCCC3)N(Nc3ccccc3F)C2C(=O)N1c1ccccc1 (configuration not stated) | -0.433 |
| C=C(COC)/C(=C/C[C@@H](OC(C)=O)c1cccc(OCCO)c1)c1cnc2ccccc2c1 | 0.627 |
| COC(=O)C1=CC(c2ccc(CO)cc2)=CC(C2CC2)N(Cc2cc3c(cc2Br)OCO3)C=C1C(=O)OC (configuration not stated) | -1.34 |
| O=C/C=C/c1ccc(-c2ccccc2)cc1 | -3.05 |
| COc1ccc(C(O)C2C=CC3C(=O)N(C)C(=O)C3N2Nc2ccccc2)cc1 (configuration not stated) | -0.153 |
| COCCOC(=O)N1C(=O)[C@@]2(c3cc(C#CCNC(N)=O)ccc31)[C@H](c1ccccc1OCCO)N1[C@H](c3ccccc3)[C@H](c3ccccc3)OC(=O)[C@H]1[C@@H]2C(=O)N1CCCCCCC1 | -0.911 |
| CC1C2C(CCCO)=CC(C3C(=O)N(C(N)=O)C(=O)C23)N1Cc1cccc(OC(F)(F)F)c1 (configuration not stated) | -0.547 |
| CCCC=C(CCC)[C@@H](NC(=O)c1ccc(C(=O)OC)cc1)c1ccc(C(=O)OC)cc1 | -1.15 |
| COc1ccc(C#Cc2ccc3c(c2)[C@]2(C(=O)N3)[C@H](c3ccccc3OCCO)N3[C@H](c4ccccc4)[C@H](c4ccccc4)OC(=O)[C@H]3[C@@H]2C(=O)NC[C@H](O)c2ccccc2)cc1 | -1.66 |
| C=C(C(=O)CC[C@@H](OC(=O)c1ccccc1-c1ccccc1C(=O)O)c1cccc(OCCO)c1)C(C)C | 0.0602 |
| C[C@]1(C(=O)NC2CC2)c2ccccc2C(=O)N(Cc2cc(F)cc(C(F)(F)F)c2)[C@H]1c1ccc(CO)cc1 | -0.328 |
| C=C(COC)C(=O)CC[C@H](OC(C)=O)c1ccccc1OCCO | -1.18 |
| CCOC(=O)C[C@H]1[C@H](OC(=O)Cc2ccc3c(c2)OCO3)[C@@H](NC(=O)CC(C)C)c2cc(OCCCO)ccc2N1C(=O)c1ccc2ccccc2n1 | -0.659 |
| O=C1C[C@@](C(=O)NCC(F)(F)F)(c2ccc([N+](=O)[O-])cc2)[C@@H](c2ccc(CO)cc2I)N1CC12CC3CC(CC(C3)C1)C2 | -2.17 |
| COc1cc(CO)cc(I)c1O[C@H]1C=C(C(=O)NCCO)C[C@@H](N(CCN2CCOCC2)C(=O)C2CCCO2)[C@@H]1O (some centres not stated) | -0.1 |
| O=C1C2C=CC(C(O)C(c3ccccc3)c3ccccc3)N(Nc3ccccc3F)C2C(=O)N1c1ccccc1 (configuration not stated) | -0.73 |
| COC(=O)C[C@H]1O[C@]2(C(=O)N(C)c3ccccc32)[C@@H](C)[C@@H]1[Si](C)(C)c1ccccc1 | 0.425 |
| CC(C)(C)OC(=O)CC[C@]1(C(=O)N2CCOCC2)COC(c2ccc(OCCCO)cc2)=N1 | -0.143 |
| C=C(CC1([C@@H](NP(=O)(c2ccccc2)c2ccccc2)[C@H]2C[C@@H]2CCCC)CC1)c1cccc(OC)c1 | -0.366 |
| COc1ccc(C(=O)Nc2cccc(CN3C(=O)[C@]4(O[C@H](CC(=O)N(CCO)Cc5ccccc5)[C@@H]([Si](C)(C)c5ccc(OC)cc5)[C@@H]4C)c4ccccc43)c2)cc1 | -1.51 |
| CC[C@@H](O[Si](C#C[Si](C(C)C)(C(C)C)C(C)C)(C(C)C)C(C)C)c1cn([C@H](CO)Cc2ccccc2)nn1 | -0.757 |

Experiment: A549 lung cancer cell viability effects, profiling panel, resazurin fluorescence, 24 h, PK04 Diversity Set (AID 1171)
Settings: higher = more signal, called active from +8 up or from −8 down

| SMILES | z-score |
| --- | --- |
| COc1cc(Cc2cc3c(c(-c4ccccc4)n2)[Si](C(C)C)(C(C)C)OC3)cc(OC)c1OC | 0.534 (inactive) |
| COCCOC(=O)N1C(=O)[C@@]2(c3cc(C#CCC(C(=O)OC)C(=O)OC)ccc31)[C@H](C(N)=O)[C@H]1C(=O)O[C@H](c3ccccc3)[C@H](c3ccccc3)N1[C@@H]2c1ccccc1OCCO | -0.175 (inactive) |
| C[C@@]1([C@@H](NS(=O)(=O)c2cccc3cccnc23)c2ccc(-c3ccccc3)cc2)C[C@H]1C1CCCCC1 | -0.892 (inactive) |
| C=C(C(=O)CC[C@@H](OC(=O)c1ccccc1-c1ccccc1C(=O)O)c1ccc(CO)o1)C(C)C | -0.359 (inactive) |
| CCOC(=O)C1=CCC(c2cccn2C(=O)OC(C)(C)C)N(S(=O)(=O)c2ccc(C)cc2)C1 (configuration not stated) | -0.373 (inactive) |
| O=C1N(Cc2ccccc2)c2ccccc2C[C@@]12N=C(c1ccc(OCCCO)cc1)O[C@H]2c1ccccc1 | -1.63 (inactive) |
| Cc1ccc(S[C@]2(C(=O)NC3CC3)CC(=O)N(C3Cc4ccccc4C3)[C@@H]2c2ccc(CO)cc2I)cc1 | 0.395 (inactive) |
| CCc1cccc(NC(=O)O[C@H]2[C@H](OC(=O)Nc3ccccc3-c3ccccc3)[C@H](OC(=O)Nc3ccccc3-c3ccccc3)[C@@H](OC)O[C@@H]2CO)c1 | -0.684 (inactive) |
| CC(C)C[C@H]1NC(=O)CNC(=O)[C@@]23C(=O)N[C@@H](Cc4ccccc4)C2[C@H](C)[C@@]2(C)O[C@H]2C3/C=C/C/C=C\CNC1=O (some centres not stated) | 0.478 (inactive) |
| C=C(/C=C\CNS(=O)(=O)c1ccc(C)cc1)[C@H](O)[C@H]1CCCN1S(=O)(=O)c1ccccc1[N+](=O)[O-] | 0.0403 (inactive) |
| C[C@]1(C(=O)O)c2ccccc2C(=O)N(Cc2cc(C(F)(F)F)cc(C(F)(F)F)c2)[C@H]1c1ccc(CO)cc1 | 0.449 (inactive) |
| COC(=O)C(CC#Cc1ccc2c(c1)[C@]1(C(=O)N2)[C@H](c2ccc(OCCO)cc2)N2[C@H](c3ccccc3)[C@H](c3ccccc3)OC(=O)[C@H]2[C@@H]1C(N)=O)C(=O)OC | -0.0032 (inactive) |
| CN1C(=O)C2C=CC(C(O)c3ccc(I)cc3)N(N(c3ccccc3)c3ccccc3)C2C1=O (configuration not stated) | -0.614 (inactive) |
| COc1ccc([Si](C)(C)[C@@H]2[C@@H](CC(=O)N(CCO)Cc3ccccc3)O[C@]3(C(=O)N(Cc4cccc(I)c4)c4ccccc43)[C@H]2C)cc1 | -2.97 (inactive) |
| COc1ccc([Si](C)(C)[C@H]2[C@H](CC(=O)N3CCC[C@H]3CO)O[C@@]3(C(=O)N(Cc4cccc(N5CCCCC5=O)c4)c4ccccc43)[C@@H]2C)cc1 | 0.423 (inactive) |
| O=C1C2C=CC(C(O)C3CCCCC3)N(Nc3ccccc3F)C2C(=O)N1c1ccccc1 (configuration not stated) | -0.852 (inactive) |
| C=C(COC)/C(=C/C[C@@H](OC(C)=O)c1cccc(OCCO)c1)c1cnc2ccccc2c1 | -0.736 (inactive) |
| COC(=O)C1=CC(c2ccc(CO)cc2)=CC(C2CC2)N(Cc2cc3c(cc2Br)OCO3)C=C1C(=O)OC (configuration not stated) | -1.15 (inactive) |

| SMILES | z-score |
| --- | --- |
| O=C/C=C/c1ccc(-c2ccccc2)cc1 | -0.539 (inactive) |
| COc1ccc(C(O)C2C=CC3C(=O)N(C)C(=O)C3N2Nc2ccccc2)cc1 (configuration not stated) | -1.27 (inactive) |
| COCCOC(=O)N1C(=O)[C@@]2(c3cc(C#CCNC(N)=O)ccc31)[C@H](c1ccccc1OCCO)N1[C@H](c3ccccc3)[C@H](c3ccccc3)OC(=O)[C@H]1[C@@H]2C(=O)N1CCCCCCC1 | 0.519 (inactive) |
| CC1C2C(CCCO)=CC(C3C(=O)N(C(N)=O)C(=O)C23)N1Cc1cccc(OC(F)(F)F)c1 (configuration not stated) | -0.13 (inactive) |
| CCCC=C(CCC)[C@@H](NC(=O)c1ccc(C(=O)OC)cc1)c1ccc(C(=O)OC)cc1 | 0.69 (inactive) |
| COc1ccc(C#Cc2ccc3c(c2)[C@]2(C(=O)N3)[C@H](c3ccccc3OCCO)N3[C@H](c4ccccc4)[C@H](c4ccccc4)OC(=O)[C@H]3[C@@H]2C(=O)NC[C@H](O)c2ccccc2)cc1 | -1.01 (inactive) |
| C=C(C(=O)CC[C@@H](OC(=O)c1ccccc1-c1ccccc1C(=O)O)c1cccc(OCCO)c1)C(C)C | 1.33 (inactive) |
| C[C@]1(C(=O)NC2CC2)c2ccccc2C(=O)N(Cc2cc(F)cc(C(F)(F)F)c2)[C@H]1c1ccc(CO)cc1 | 1.79 (inactive) |
| C=C(COC)C(=O)CC[C@H](OC(C)=O)c1ccccc1OCCO | -0.164 (inactive) |
| CCOC(=O)C[C@H]1[C@H](OC(=O)Cc2ccc3c(c2)OCO3)[C@@H](NC(=O)CC(C)C)c2cc(OCCCO)ccc2N1C(=O)c1ccc2ccccc2n1 | 0.194 (inactive) |
| O=C1C[C@@](C(=O)NCC(F)(F)F)(c2ccc([N+](=O)[O-])cc2)[C@@H](c2ccc(CO)cc2I)N1CC12CC3CC(CC(C3)C1)C2 | -3.86 (inactive) |
| COc1cc(CO)cc(I)c1O[C@H]1C=C(C(=O)NCCO)C[C@@H](N(CCN2CCOCC2)C(=O)C2CCCO2)[C@@H]1O (some centres not stated) | -0.0953 (inactive) |
| O=C1C2C=CC(C(O)C(c3ccccc3)c3ccccc3)N(Nc3ccccc3F)C2C(=O)N1c1ccccc1 (configuration not stated) | -0.021 (inactive) |
| COC(=O)C[C@H]1O[C@]2(C(=O)N(C)c3ccccc32)[C@@H](C)[C@@H]1[Si](C)(C)c1ccccc1 | 1.38 (inactive) |
| CC(C)(C)OC(=O)CC[C@]1(C(=O)N2CCOCC2)COC(c2ccc(OCCCO)cc2)=N1 | 0.216 (inactive) |
| C=C(CC1([C@@H](NP(=O)(c2ccccc2)c2ccccc2)[C@H]2C[C@@H]2CCCC)CC1)c1cccc(OC)c1 | 6.21 (inactive) |
| COc1ccc(C(=O)Nc2cccc(CN3C(=O)[C@]4(O[C@H](CC(=O)N(CCO)Cc5ccccc5)[C@@H]([Si](C)(C)c5ccc(OC)cc5)[C@@H]4C)c4ccccc43)c2)cc1 | -1.51 (inactive) |
| CC[C@@H](O[Si](C#C[Si](C(C)C)(C(C)C)C(C)C)(C(C)C)C(C)C)c1cn([C@H](CO)Cc2ccccc2)nn1 | 0.194 (inactive) |
